Source: PubChem BioAssay
Calls of active or inactive are those of the source.

Legend:
Albumin (Bos taurus) = Albumin (Bos taurus) (UniProt P02769); assay: bovine serum albumin binders on microarray, profiling panel, artefact control for SMM control protein annotation, biochemical, small-molecule microarray, Alexa647 label, 635/667 nm fluorescence (AID 1118); details: BSA-A647 binding, fluorescence 635 nm, higher = more signal;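 further: score merges 667 nm emission intensity and signal-to-noise per printed compound spot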
[1] = small-molecule microarray binders of probe aXIP, primary screen, biochemical, NeuroSMM set, 635/667 nm fluorescence (AID 1119); details: higher = more signal, called active from +8 up or from −8 down;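 further: probe is the protein aXip251-270 applied at 1 µg/mL to compound-printed slides; binding of probe to printed compounds measured as 667 nm fluorescence plus signal to noise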
[2] = small-molecule binders of probe aNOTCH3, primary screen, biochemical, small-molecule microarray, 635/667 nm fluorescence (AID 1120); details: higher = more signal;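 further: probe is a biotin-tagged antibody raised against NOTCH3 rather than NOTCH3 protein; score merges spot fluorescence near 667 nm with spot signal to noise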
[3] = small-molecule binders of probe aNOTCH2, primary screen, biochemical, small-molecule microarray, 635/667 nm fluorescence (AID 1121); details: higher = more signal;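 further: score merges feature fluorescence read at 667 nm with its signal to noise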
[4] = target: Carbonic anhydrase 2 (Homo sapiens) (UniProt P00918); assay: CAII small-molecule binders, profiling panel, biochemical, small-molecule microarray, Alexa647-labelled CAII (AID 1122); details: CAII-A647 binding fluorescence, higher = more signal
[5] = COS7 lysate on small-molecule microarray, probe aHis, 635 nm (AID 1123); details: COS7 cell lysate, fluorescence, higher = more signal;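 further: z-score combines 667nm fluorescence intensity with signal-to-noise per printed compound spot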
[6] = compound binding in COS7 lysate, probe aLAP1, primary screen, cell lysate, small-molecule microarray (AID 1124); details: probe aLAP1, fluorescence, higher = more signal;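 further: lysate comes from COS7 cells expressing LAP1 and is applied at 0.3 µg/mL; score merges spot fluorescence near 667 nm with signal-to-noise over triplicate slides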
Sam68 (KHDRBS1) = assay: Sam68 small-molecule binders, primary screen, biochemical, small-molecule microarray, 635 nm fluorescence (AID 1125); details: small-molecule microarray binding, higher = more signal;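 further: score merges 667 nm channel intensity with signal to noise over triplicate slides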
[7] = test system: Chordin-like protein 2 (CHRDL2); assay: CHRDL2 small-molecule binders, primary screen, biochemical, small-molecule microarray, 635 nm fluorescence (AID 1126); details: small-molecule microarray binding, fluorescence 635 nm; higher = more signal;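 further: printed compound slides probed with Chrdl2 protein at 4 µg/mL for 1 h at 4 C; score merges 667 nm emission intensity with signal to noise over three replicate slides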
[8] = target: Concanavalin-A (Canavalia ensiformis) (UniProt P02866); assay: ConA small-molecule binders, primary screen, artefact control for SMM control protein annotation, biochemical, small-molecule microarray, Alexa647 label, 635 nm (AID 1127); details: ConA-A647 binding fluorescence, higher = more signal;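 further: z combines 667 nm emission intensity with signal-to-noise across three replicate slides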
[9] = anti-His antibody binders, primary screen, artefact control for SMM control protein annotation, biochemical, small-molecule microarray, 635 nm fluorescence (AID 1128); details: anti-His Alexa647 antibody binding, higher = more signal;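 further: score merges feature fluorescence with signal-to-noise for each printed compound spot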
[10] = test system: Human papillomavirus type 1a E7 protein (residues 1-88); assay: HPV1a E7 small-molecule binders, primary screen, biochemical, small-molecule microarray, residues 1-88, 635 nm (AID 1129); details: small-molecule microarray binding, fluorescence 635 nm; higher = more signal
[11] = target: Focal adhesion kinase 1 (Homo sapiens) (UniProt Q05397); assay: small-molecule microarray binders of FAK, primary screen, biochemical, 635/667 nm fluorescence, BSA, DTT (AID 1130); details: PTK2 binding, 635 nm fluorescence, higher = more signal;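 further: composite of spot emission at 667 nm and signal to noise over triplicate slides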
[12] = test system: Fibrinogen (Alexa647-labelled); assay: fibrinogen binders on compound microarrays, profiling panel, artefact control for SMM control-protein annotation, biochemical, small-molecule microarray, 635/667 nm fluorescence (AID 1131); details: fibrinogen-A647 binding fluorescence, higher = more signal;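 further: z-score merges 667 nm fluorescence with per-spot signal-to-noise over triplicate slides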
[13] = target: Follistatin (Homo sapiens) (UniProt P19883); assay: follistatin binders on small-molecule microarrays, primary screen, biochemical, small-molecule microarray, 635/667 nm fluorescence (AID 1132); details: FST binding, 635 nm fluorescence, higher = more signal
[14] = target: Fibroblast growth factor 2 (Homo sapiens) (UniProt P09038); assay: FGF2 binders on small-molecule microarrays, primary screen, biochemical, small-molecule microarray, 635/667 nm fluorescence (AID 1133); details: small-molecule microarray binding, FGF2, fluorescence 635/667; higher = more signal
[15] = mitochondrial membrane potential change in A549 cells, profiling panel, cell-based, JC-1 fluorescence, basal, 24 h, 100 nL (AID 1138); details: higher = more signal;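 further: A549 lung adenocarcinoma cells under basal conditions with no added stimulus; test concentration not given here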
Lefty1 = Lefty1 binders on small-molecule microarrays, primary screen, biochemical, small-molecule microarray, 635/667 nm fluorescence (AID 1139); details: small-molecule microarray binding, fluorescence 635/667; higher = more signal
[16] = test system: wheat germ agglutinin (Triticum aestivum), Alexa647-labelled; assay: wheat germ agglutinin binders on compound microarrays, profiling panel, artefact control for SMM control-protein annotation, biochemical, small-molecule microarray, 635/667 nm fluorescence (AID 1140); details: WGA-A647 binding, 635 nm fluorescence, higher = more signal;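 further: score merges 667 nm feature emission with signal to noise over triplicate slides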
[17] = target: Luciferin 4-monooxygenase (Photinus pyralis) (UniProt P08659); assay: firefly luciferase enzyme inhibitors, primary screen, biochemical, luminescence, purified enzyme, 2006 set (AID 1141); details: SteadyGlo luminescence, 30 min, higher = more signal, called active from +8 up or from −8 down;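 further: cell-free assay with purified firefly luciferase at 100 ng per well in PBS; test concentration not given here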
Sequence of Luciferin 4-monooxygenase (Photinus pyralis) (P08659 whole entry, looked up): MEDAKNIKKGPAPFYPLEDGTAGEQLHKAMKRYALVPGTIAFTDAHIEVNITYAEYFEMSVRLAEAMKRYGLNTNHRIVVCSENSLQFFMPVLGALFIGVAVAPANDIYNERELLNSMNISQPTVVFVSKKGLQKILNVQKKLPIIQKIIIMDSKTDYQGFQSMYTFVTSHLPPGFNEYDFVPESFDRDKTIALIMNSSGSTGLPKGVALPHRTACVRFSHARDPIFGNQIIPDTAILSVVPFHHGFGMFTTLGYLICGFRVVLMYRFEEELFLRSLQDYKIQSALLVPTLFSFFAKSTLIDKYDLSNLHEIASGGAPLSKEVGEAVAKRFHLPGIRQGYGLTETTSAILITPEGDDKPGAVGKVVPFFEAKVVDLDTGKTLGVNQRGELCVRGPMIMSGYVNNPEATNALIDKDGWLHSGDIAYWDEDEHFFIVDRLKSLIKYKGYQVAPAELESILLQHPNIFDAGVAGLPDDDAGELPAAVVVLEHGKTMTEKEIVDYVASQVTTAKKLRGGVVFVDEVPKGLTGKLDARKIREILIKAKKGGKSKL

Sequence of Focal adhesion kinase 1 (Homo sapiens) (Q05397 whole entry, looked up): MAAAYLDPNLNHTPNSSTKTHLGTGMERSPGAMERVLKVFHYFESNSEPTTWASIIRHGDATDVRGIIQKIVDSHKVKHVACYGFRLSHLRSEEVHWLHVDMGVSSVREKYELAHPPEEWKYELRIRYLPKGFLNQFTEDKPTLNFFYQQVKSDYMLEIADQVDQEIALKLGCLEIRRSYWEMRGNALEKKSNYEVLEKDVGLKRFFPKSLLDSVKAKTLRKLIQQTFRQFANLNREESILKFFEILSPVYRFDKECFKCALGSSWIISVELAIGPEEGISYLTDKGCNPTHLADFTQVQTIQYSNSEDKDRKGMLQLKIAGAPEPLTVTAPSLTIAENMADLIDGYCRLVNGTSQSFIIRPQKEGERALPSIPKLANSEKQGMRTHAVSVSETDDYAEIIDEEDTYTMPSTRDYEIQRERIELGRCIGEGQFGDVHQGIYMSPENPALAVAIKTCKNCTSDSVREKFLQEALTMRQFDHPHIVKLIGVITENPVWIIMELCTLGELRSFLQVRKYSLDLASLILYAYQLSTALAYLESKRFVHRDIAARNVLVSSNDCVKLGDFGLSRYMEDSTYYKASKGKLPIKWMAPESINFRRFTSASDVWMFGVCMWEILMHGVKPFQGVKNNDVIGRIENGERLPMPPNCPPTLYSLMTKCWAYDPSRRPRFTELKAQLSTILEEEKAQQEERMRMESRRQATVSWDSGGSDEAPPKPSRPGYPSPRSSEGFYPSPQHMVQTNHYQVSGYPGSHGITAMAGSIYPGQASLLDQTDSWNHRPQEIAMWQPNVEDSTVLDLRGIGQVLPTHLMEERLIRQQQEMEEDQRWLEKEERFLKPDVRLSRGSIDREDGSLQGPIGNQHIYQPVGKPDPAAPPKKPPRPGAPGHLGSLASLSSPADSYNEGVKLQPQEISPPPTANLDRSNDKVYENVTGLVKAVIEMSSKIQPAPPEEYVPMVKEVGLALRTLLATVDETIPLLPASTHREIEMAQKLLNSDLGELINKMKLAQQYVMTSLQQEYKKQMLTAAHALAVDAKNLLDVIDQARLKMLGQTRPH
Sequence of Fibroblast growth factor 2 (Homo sapiens) (P09038 whole entry, looked up): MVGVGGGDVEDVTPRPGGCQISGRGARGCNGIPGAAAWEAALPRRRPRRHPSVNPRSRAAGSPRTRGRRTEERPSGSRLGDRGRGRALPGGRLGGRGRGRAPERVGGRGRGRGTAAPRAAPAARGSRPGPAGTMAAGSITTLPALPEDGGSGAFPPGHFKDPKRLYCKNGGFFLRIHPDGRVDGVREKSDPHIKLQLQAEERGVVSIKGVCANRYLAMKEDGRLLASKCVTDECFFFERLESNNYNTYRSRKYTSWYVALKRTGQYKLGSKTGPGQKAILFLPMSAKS
Sequence of Follistatin (Homo sapiens) (P19883 whole entry, looked up): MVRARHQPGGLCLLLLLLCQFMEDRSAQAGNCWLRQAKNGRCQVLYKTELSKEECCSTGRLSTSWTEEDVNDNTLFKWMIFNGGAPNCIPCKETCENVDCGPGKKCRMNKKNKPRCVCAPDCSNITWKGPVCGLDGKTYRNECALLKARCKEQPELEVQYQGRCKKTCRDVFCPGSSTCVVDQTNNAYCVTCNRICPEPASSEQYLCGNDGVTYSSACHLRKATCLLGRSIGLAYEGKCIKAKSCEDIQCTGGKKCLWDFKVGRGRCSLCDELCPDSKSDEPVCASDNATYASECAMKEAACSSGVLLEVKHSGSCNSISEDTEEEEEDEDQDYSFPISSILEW
Sequence of Albumin (Bos taurus) (P02769 whole entry, looked up): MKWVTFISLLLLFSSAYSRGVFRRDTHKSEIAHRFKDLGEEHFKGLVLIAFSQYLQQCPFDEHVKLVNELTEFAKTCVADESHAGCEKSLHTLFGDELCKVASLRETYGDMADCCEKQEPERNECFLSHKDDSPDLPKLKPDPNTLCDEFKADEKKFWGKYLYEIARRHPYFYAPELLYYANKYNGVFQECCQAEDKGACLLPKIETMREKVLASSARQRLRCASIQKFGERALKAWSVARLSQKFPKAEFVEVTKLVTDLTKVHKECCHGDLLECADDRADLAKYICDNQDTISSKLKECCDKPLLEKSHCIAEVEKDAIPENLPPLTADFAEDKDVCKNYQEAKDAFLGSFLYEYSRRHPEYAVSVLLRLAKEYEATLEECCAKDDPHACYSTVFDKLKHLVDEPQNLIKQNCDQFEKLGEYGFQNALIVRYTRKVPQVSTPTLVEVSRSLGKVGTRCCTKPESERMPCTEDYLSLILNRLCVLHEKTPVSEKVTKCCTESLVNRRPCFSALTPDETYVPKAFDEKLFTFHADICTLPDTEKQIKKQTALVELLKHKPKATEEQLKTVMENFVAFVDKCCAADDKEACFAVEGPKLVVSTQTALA
Sequence of Concanavalin-A (Canavalia ensiformis) (P02866 whole entry, looked up): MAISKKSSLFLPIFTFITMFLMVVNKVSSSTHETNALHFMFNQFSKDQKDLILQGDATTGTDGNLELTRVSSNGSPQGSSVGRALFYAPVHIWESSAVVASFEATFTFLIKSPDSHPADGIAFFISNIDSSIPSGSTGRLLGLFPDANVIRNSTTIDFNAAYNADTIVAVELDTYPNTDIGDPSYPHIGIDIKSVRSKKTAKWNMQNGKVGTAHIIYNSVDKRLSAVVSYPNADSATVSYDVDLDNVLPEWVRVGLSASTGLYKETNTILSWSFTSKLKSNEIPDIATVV

SMILES | composite z-score (Albumin (Bos taurus)) | composite Z-score [1] | composite z-score [2] | composite z-score [3] | composite z-score [4] | composite z-score [5] | composite z-score [6] | composite z-score (Sam68 (KHDRBS1)) | composite z-score [7] | composite z-score [8] | composite z-score [9] | composite z-score [10] | composite z-score [11] | composite z-score [12] | composite z-score [13] | composite z-score [14] | z-score [15] | composite z-score (Lefty1) | composite z-score [16] | z-score [17]
C=C(C1=CCN(S(=O)(=O)c2ccc(C)cc2)C1)[C@@H](OC(C)=O)[C@@H]1CCCN1S(=O)(=O)c1ccccc1[N+](=O)[O-] | -1.41 | -0.0256 (inactive) | -0.127 | -0.194 | 0.139 | 0.586 | -0.273 | -0.339 | -0.486 | -1.53 | 0.0491 | 0.128 | 0.137 | -1.38 | -0.273 | -0.343 | 1.7 | -0.0118 | -1.42 | -1.35 (inactive)
C=CC[C@@H](OC(=O)Nc1ccc(SC)cc1)c1ccc(OCCO)cc1 | -0.733 | 0.667 (inactive) | -0.267 | -0.179 | 0.758 | 1.99 | 0.105 | 0.655 | -2.01 | -0.264 | 2.42 | -0.0392 | -0.783 | -1.58 | -1.15 | -0.991 | 0.844 | -0.763 | -0.666 | -3.91 (inactive)
CN(C)CCCC[C@@H]1NC(=O)[C@@H]2C[C@H](C(=O)NCCCCCNC(=O)CS)[C@H](c3cccc(OCCO)c3)N2C1=O | 0.786 | 1.6 (inactive) | -0.15 | -0.167 | 0.82 | 0.356 | 0.303 | 0.528 | 0.728 | 0.65 | 2.04 | 0.05 | 0.387 | 0.119 | 1.49 | 1.65 | 0.43 | 1.45 | 0.626 | -0.673 (inactive)
COC(=O)[C@@]1(CCC(=O)OC(C)(C)C)COC(c2ccc(OCCCO)cc2)=N1 | -1.01 | -0.378 (inactive) | -0.239 | -0.147 | 0.558 | 0.214 | 0.993 | -0.724 | -2.22 | -1.8 | -1.22 | -1.66 | -0.15 | -2.51 | -2.21 | -1.64 | -0.122 | -2.55 | -1.57 | -1.4 (inactive)
C=C(COC)C(=O)CC[C@@H](OC(=O)c1ccccc1-c1ccccc1C(=O)O)c1cccc(OCCO)c1 | -0.39 | -0.122 (inactive) | -0.15 | -0.154 | 0.713 | 0.19 | -0.402 | -0.296 | 0.192 | 0.375 | -1.24 | -0.533 | -0.508 | -0.661 | 1.27 | 0.866 | 1.46 | 0.299 | -0.478 | -3.64 (inactive)
C=CCC(OC(C)=O)[C@@H]1[C@@H](N(Cc2cccc3ccccc23)C(=O)Cc2ccc(OC)cc2)c2cc(OCCCO)ccc2N1C(=O)Cc1ccc(OC)cc1 (stereo not given in full) | 0.73 | -0.199 (inactive) | -0.0373 | -0.104 | 0.207 | 0.624 | 0.163 | 0.0025 | 0.0487 | -0.532 | -0.28 | -0.418 | -0.238 | 0.849 | 0.148 | -0.0722 | 0.537 | -0.392 | 0.349 | -0.369 (inactive)
C=C(COC)/C(=C/C[C@H](OC(C)=O)c1cccc(OCCO)c1)c1cc(C(=O)OC)ccc1OC | -0.169 | 0.211 (inactive) | -0.0414 | -0.0649 | 0.656 | 0.193 | -0.219 | 0.705 | 1.25 | -0.0821 | 0.349 | -0.131 | -0.402 | -0.488 | 1.51 | 1.4 | -0.0205 | 1.72 | -1.08 | -0.727 (inactive)
COc1ccc([Si](C)(C)[C@H]2[C@H](CCO)O[C@@]3(C(=O)N(Cc4ccc(N5C(=O)c6cccc7cccc5c67)cc4)c4ccccc43)[C@@H]2C)cc1 | 0.258 | 0.466 (inactive) | -0.214 | -0.123 | 0.346 | 0.249 | 0.0741 | -0.465 | -1.06 | 0.609 | 0.21 | -0.141 | -0.266 | 0.193 | -0.771 | -0.611 | 1.9 | -0.255 | 0.796 | -0.558 (inactive)
COCCOC(=O)N1C(=O)[C@@]2(c3cc(C#CC4(O)CCCCCC4)ccc31)[C@H](c1ccc(O)cc1)N1[C@H](c3ccccc3)[C@H](c3ccccc3)OC(=O)[C@H]1[C@@H]2C(N)=O | 0.93 | -0.108 (inactive) | 0.0196 | -0.044 | 0.704 | 1.81 | 1.34 | 1.33 | -0.485 | 0.641 | 1.53 | 0.745 | 1.36 | -0.173 | 0.419 | 0.308 | 0.446 | 0.462 | 0.706 | -1.37 (inactive)
CC(C)C(=C=CC[C@H](O)c1ccc(OCCO)cc1)C[C@H](O)COCc1ccccc1 | 0.394 | 0.813 (inactive) | 0.0522 | -0.179 | 0.508 | 1.43 | 1.04 | 1.3 | 0.433 | 0.673 | 1.73 | 1.18 | -0.0245 | 0.749 | 1.31 | 1.03 | 2.47 | 0.795 | 0.325 | -2.55 (inactive)
CC(=O)NCCCC[C@@H]1NC(=O)[C@@H]2C[C@H](C(=O)O)[C@H](c3cccc(OCCO)c3)N2C1=O | -1.33 | 0.274 (inactive) | -0.126 | -0.146 | 0.276 | 0.348 | 0.0927 | 1.34 | 1.31 | 1.15 | 2 | 1.07 | 0.341 | 0.041 | 1.35 | 1.73 | 1.2 | 1.42 | 0.795 | -1.16 (inactive)
